# Results taken from PubChem BioAssay AID1259415 (National Center for Advancing Translational Sciences (NCATS), 2018).
# Screen size: about 410,000 compounds; about 18,000 (4.4%) were called active. Inconclusive results (about 7%) are left out. Cut-off read from the data, not from the text of the source: active = activity change below about -60%; inconclusive = no clear call, values can overlap the other calls; inactive = above about -39%. For the sample, actives were picked, then their nearest neighbours and some compounds at random.
# Assay: qHTS Assay for inhibitors of the human cytomegalovirus (HCMV)
# Details: HFF cells, HCMV-luciferase reporter, 72 h; at 57.5 µM; hits give low values
# Method in brief: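 Two-dose cell screen: HFF monolayers treated with compounds and infected with luciferase-expressing HCMV at 1 PFU/cell, 72 h at 37C, then lysed for luciferase measurement.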
# % is set by controls: 0 for no effect and ±100 for the full control effect.
row,Structure (SMILES),"activity change, negative = inhibition"
1,CCCCN(C)C(=O)c1ccc2c(c1)N(CC)C(=O)c1ccccc1S2(=O)=O,-8.24% (inactive)
2,COCCN(C(=O)CCC(=O)Nc1nccs1)C(C(=O)NC(C)(C)C)c1ccc(Cl)cc1 (stereo not drawn),-6.27% (inactive)
3,COc1ccc(N2CCN(C(=O)C3CCCN(C(=O)c4cc5sccc5n4C)C3)CC2)cc1 (stereo not drawn),-14.9% (inactive)
4,CN1CCN(C(=O)CCc2ncc(C(F)(F)F)cc2Cl)CC1,-28.5% (inactive)
5,CC(C)NC(=O)Nc1cccc2c1O[C@@H](CN(C)S(=O)(=O)c1ccc(F)cc1)[C@@H](C)CN([C@H](C)CO)C2=O,7.5% (inactive)
6,Cc1cccc(CN2CCN(C3CN(Cc4ccccc4)S(=O)(=O)C3)CC2)c1 (stereo not drawn),-24.1% (inactive)
7,COc1ccc(S(=O)(=O)N2CCN(CC(=O)N3CCOCC3)CC2)cc1OC,4.11% (inactive)
8,COc1ccc(NC(=O)CSc2nc3ccccc3[nH]2)cc1,2.79% (inactive)
9,CCOC(=O)c1cc2c(=O)n3ccccc3nc2n(CC2CCCO2)c1=NC(=O)c1ccccc1F (stereo not drawn),5.02% (inactive)
10,COc1ccc(C(CNCC(=O)Nc2ccccc2F)N(C)C)cc1 (stereo not drawn),8.02% (inactive)
11,CCc1cccc(NC(=O)c2cnc(N3CCOCC3)c3ccccc23)c1,10.1% (inactive)
12,C/C(=N\NS(=O)(=O)c1ccc(Cl)cc1)c1ccc(NC(=O)c2ccco2)cc1,-65.3% (active)
13,CSc1ccccc1NC(=O)CN(C)CC(=O)Nc1ccc(Cl)cc1[N+](=O)[O-],-26.6% (inactive)
14,Cn1cc([N+](=O)[O-])c(C(=O)Nc2ccc3c(c2)OCCO3)n1,-91% (active)
15,COc1cc(NC(=O)c2nn(-c3ccc(C)cc3)c(=O)c3c2c2ccccc2n3C)cc(OC)c1OC,8.56% (inactive)
16,COC(=O)c1ccccc1NC(=O)c1cc(-c2ccccc2O)no1,-14.2% (inactive)
17,Cc1ccc(CNC(=O)C2CCCN2C(=O)NCc2ccccc2)cc1 (stereo not drawn),1.11% (inactive)
18,COc1ccc(NC(=O)CCNC(=O)Cn2ccc3ccccc3c2=O)c(OC)c1,-21.8% (inactive)
19,O=C1NC(=Nc2ccc(Cl)cc2)SC1Cc1cccc(Cl)c1Cl (stereo not drawn),-64.5% (active)
20,COc1cc(NS(=O)(=O)c2ccc3c(c2)OCC(C(=O)N2CCCC2)O3)cc(OC)c1 (stereo not drawn),-21.9% (inactive)
21,COc1ccc(-c2nc3ccc(C(=O)NCc4ccc(C)cc4)cc3nc2-c2ccc(OC)cc2)cc1,13.2% (inactive)
22,CC1(C)C(C=C(Cl)Cl)C1C(=O)NC(O)C(=O)c1ccccc1 (stereo not drawn),-33.9% (inactive)
23,Cc1cccc(NC(=O)CSc2nc3c(oc4ccccc43)c(=O)n2-c2ccc(F)cc2)c1,-12% (inactive)
24,CCn1cc(C(=O)OCC(=O)Nc2cccc(C)c2)c(=O)c2ccc(C)nc21,37.7% (inactive)

row,Structure (SMILES),"activity change, negative = inhibition"
1,O=C(Nc1ccc(Br)cc1)c1ccc(Br)c(S(=O)(=O)NCc2ccccc2)c1,-106% (active)
2,Cc1[nH]n(-c2ccccc2)c(=O)c1/C=N/NC(=O)c1ccoc1C,-99.7% (active)
3,COc1ccc(CCNC(=O)CCCn2c(=O)c3ccccc3n(Cc3ccc(C)cc3)c2=O)cc1OC,8.21% (inactive)
4,Cc1cccc(N2CCN(S(=O)(=O)c3ccc(-c4cc(C)no4)s3)CC2C)c1 (stereo not drawn),15.2% (inactive)
5,Cc1nn(Cc2ccccc2)c(C)c1NS(=O)(=O)c1ccccc1,18.1% (inactive)
6,Cc1nnc(N/N=C/c2ccccn2)[nH]c1=O,-97.8% (active)
7,O=C(CSCc1c(Cl)cccc1Cl)NN1C(=O)c2ccccc2C1=O,12.2% (inactive)
8,CCCCCn1c(CCNC(=O)c2ccc(F)cc2)nc2ccccc21,-18.8% (inactive)
9,COc1ccc(-n2ccnc(NCCc3ccc(Cl)cc3)c2=O)cc1OC,-27.6% (inactive)
10,O=C(NC1CC(=O)N(c2ccc(F)cc2)C1)c1cccs1 (stereo not drawn),70.7% (inactive)
11,Cc1ccc(S(=O)(=O)NCCC(=O)OCC(=O)N(C)c2ccccc2)cc1,2.56% (inactive)
12,COc1ccc(-c2c(C#Cc3ccccc3)c3ccccc3n2C)cc1,-78.4% (active)
13,COc1ccccc1C(=O)NCCn1cc(SCc2ccccc2Cl)c2ccccc21,20.2% (inactive)
14,Oc1c(Cl)cc(Cl)c(Cl)c1Cc1c(O)c(Cl)cc(Cl)c1Cl,-95.4% (active)
15,O=C(CCc1ccc(S(=O)(=O)N2CCOCC2)cc1)OCC(=O)c1ccc(Br)cc1,49% (inactive)
16,C[C@@H]1C[C@@H]2O[C@H]2/C=C\C=C\C(=O)Cc2c(Cl)c(O)cc(O)c2C(=O)O1,-76.2% (active)
17,CCS(=O)(=O)N1CCc2cc(C(=O)N3CCN(c4ccccc4OC)CC3)ccc21,10.3% (inactive)
18,CCN(CC(=O)Nc1c(F)cccc1F)C(=O)c1cnc(C)cn1,-12.6% (inactive)
19,Cc1ccc(-c2noc(CNC(=O)c3ccoc3C)n2)cc1,-11.6% (inactive)
20,CC1CN(C(=O)c2ccc3c(c2)OCO3)OC(c2ccccc2)O1 (stereo not drawn),26.2% (inactive)
21,COc1ccccc1/C=C/C1=NC(=C\N(C)C)/C(=O)O1,64.2% (inactive)
22,O=C(NC1CCCC1)C(c1ccco1)N(C(=O)c1csnn1)c1ccccc1 (stereo not drawn),13.9% (inactive)
23,O=C(Nc1ccn(Cc2ccccc2)n1)c1n[nH]c([N+](=O)[O-])c1Cl,-0.724% (inactive)
24,CCOc1ccc2nc(N3CCC(C(=O)Nc4cc(C)ccc4C)CC3)sc2c1,20% (inactive)

row,Structure (SMILES),"activity change, negative = inhibition"
1,NNC(=O)c1cnn(-c2ccccc2)c1C(F)(F)F,6.26% (inactive)
2,Cc1ccc([C@H]2C[C@H](O)[C@@H](n3cc(COC(=O)c4ccccc4)nn3)CN2C(=O)C2CCCCC2)cc1,1.46% (inactive)
3,O=C(NNC1=NCCC1)c1cccc(S(=O)(=O)N2CCCCC2)c1,-11.4% (inactive)
4,C[C@H](CO)N1C[C@H](C)[C@H](CN(C)CC2CC2)Oc2ccc(NC(=O)CCN3CCOCC3)cc2C1=O,-26.7% (inactive)
5,COCCNC(=S)N(CCc1c(C)[nH]c2ccc(C)cc12)Cc1cccnc1,5.87% (inactive)
6,CN(C)c1ccc(NC(=S)N(CCc2ccccc2)C2CC(=O)N(c3c(Cl)cccc3Cl)C2=O)cc1 (stereo not drawn),-21.4% (inactive)
7,CCCN1CN=C(NS(=O)(=O)c2ccc(NC(C)=O)cc2)NC1,-18.1% (inactive)
8,Cn1c(COc2ccccc2C(C)(C)C)nc2ccccc21,-14.6% (inactive)
9,Cc1ccccc1OCCOc1ccc([N+](=O)[O-])cc1/C=N/n1cnnc1,-98.2% (active)
10,O=C(CSc1ncc(CO)n1Cc1ccc(Cl)cc1)NCc1ccc(F)cc1,0.963% (inactive)
11,CCOC(=O)C1Cn2c(nc3c(c2=O)C(C)(CC)Cc2ccccc2-3)S1 (stereo not drawn),-19.7% (inactive)
12,COC1=C[C@@H]2[C@@H]3Cc4ccc(OC)c(O)c4[C@]2(CCN3C)CC1=O,-68% (active)
13,COc1cccc(C(c2c(O)cc(C)n(Cc3ccco3)c2=O)N2CCN(c3ccccc3)CC2)c1 (stereo not drawn),7.72% (inactive)
14,CCOC(=O)[C@]12Cc3ccccc3[C@H]1N(C1CCCCC1)C(=O)c1cc(OC)ccc12,-101% (active)
15,CC(C)C12CN3CC(C(C)C)(CN(C1)C3c1ccc(OCc3ccccc3)cc1)C2=O (stereo not drawn),-7.28% (inactive)
16,Cc1ccc(NC(=O)COC(=O)CNC(=O)c2ccc(Cl)cc2Cl)cc1S(=O)(=O)N1CCOCC1,-100% (active)
17,O=C(CN1C2CCC1CC(NC(=O)C1CC1)C2)NCc1ccccc1 (stereo not drawn),18.9% (inactive)
18,O=C(COc1ccc(NC(=O)c2ccccc2[N+](=O)[O-])cc1)c1ccc(F)cc1,-16.6% (inactive)
19,COc1ccccc1Cc1c(-c2ccc(Cl)cc2)nc2ccc(Cl)cn12,13.1% (inactive)
20,CCOC(=O)CN(C(=O)COc1nc(-c2ccccc2)cc(C)c1C#N)c1ccc(F)cc1,-37.6% (inactive)
21,COc1cccc(CNC(=O)C(NS(=O)(=O)c2ccc3nc(C)sc3c2)C(C)C)c1 (stereo not drawn),-9.19% (inactive)
22,CCOC(=O)C(=Cc1ccccc1OC)C(=O)OCC,-65.2% (active)
23,CC1C(c2ccccc2)=[N+]([O-])C2(CCCC2)N1O (stereo not drawn),21.7% (inactive)
24,CC(C)OC(=O)c1ccc(COc2ccc3ccc(=O)oc3c2)o1,-15.4% (inactive)

row,Structure (SMILES),"activity change, negative = inhibition"
1,COc1ccc2c(c1OC)C(=O)OC2Nc1nc(-c2ccccc2)cs1 (stereo not drawn),-104% (active)
2,CCOc1ccccc1C(=O)Nc1ccc(S(=O)(=O)N2CCCCC2c2cccnc2)cc1 (stereo not drawn),-33.6% (inactive)
3,CC(C)OCCCn1c(SCC(=O)c2ccccc2)nc2c(sc3ccccc32)c1=O,-3.18% (inactive)
4,Cc1ccc(OCC(=O)Nc2ccc(C(=O)O)cc2NC(=O)COc2ccc(C)c(C)c2)cc1C,-98.3% (active)
5,Oc1ccc(Br)cc1/C=N/Nc1ccccn1,-97% (active)
6,Cc1ccc(S(=O)(=O)N2CCC(C(=O)NCCC3=CCCCC3)CC2)cc1C,-15.1% (inactive)
7,O=C(Cn1ncn2nc(-c3cccs3)cc2c1=O)NCc1cccc(Br)c1,12.3% (inactive)
8,CC(C)c1ccc(NS(=O)(=O)c2ccc3[nH]cc(C(=O)NC4CCCC4)c(=O)c3c2)cc1,9.04% (inactive)
9,COc1ccc(CNc2nc(-c3ccccc3)nn2C(=O)c2ccccc2OC)cc1,-16.2% (inactive)
10,Cc1cc(C)cc(-n2c(SCC(=O)NCC3CCCO3)nc3c([nH]c4ccccc43)c2=O)c1 (stereo not drawn),10.8% (inactive)
11,CC(C)c1ccc(S(=O)(=O)Nc2ccc(O)c(Sc3nc4ccccc4s3)c2)cc1,-0.0854% (inactive)
12,O=C(Nc1cccc(S(=O)(=O)Nc2ccc(Cl)cc2)c1)c1ccc2c(c1)OCCO2,-94.5% (active)
13,O=C(NC(Cc1ccccc1)C(=O)O)/C(=C\c1ccccc1)NC(=O)c1ccco1 (stereo not drawn),54.3% (inactive)
14,CCc1ccccc1NC(=O)Cc1ccc(NC(=O)N2CCCCc3ccccc32)cc1,18.7% (inactive)
15,CCOc1ccc(CC(=O)NCCc2csc3nc(-c4ccccc4F)nn23)cc1,-0.0376% (inactive)
16,CC(=O)Nc1ccc(-c2csc(NC(=O)Nc3ccccc3)n2)cc1,-99.1% (active)
17,COc1cc(C2c3c(oc4ccccc4c3=O)C(=O)N2c2nc(C)c(C)s2)ccc1O (stereo not drawn),-20.1% (inactive)
18,CCCCNC(=O)c1ccc2c(c1)NC(=O)C(C(C)C)N2 (stereo not drawn),7.34% (inactive)
19,COc1ccc(CCC(=O)Nc2ccc(Cl)c(S(=O)(=O)N3CCOCC3)c2)cc1OC,-69% (active)
20,O=C(Nc1nc2ccc(F)cc2s1)c1nc(SCc2ccccc2F)ncc1Cl,7.44% (inactive)
21,O=C(c1c(F)cccc1F)N1CCN(c2ncc(Br)cn2)CC1,2.5% (inactive)
